In PubChem BioAssay:
Records with an inconclusive call do not appear. Activity calls are given as the source filed them.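 The calls were made as follows, unless noted: active = differentiation response of at least 50%, scaled between solvent and reference control, from cells with both markers; inactive = the rest.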

How the values were obtained:
[1] = rapamycin-like changes in RPL19A-GFP expression – cell-based, S. cerevisiae, multiplex flow cytometry, primary screen (AID 1862; in the data active = percent of DMSO control GFP below about 86%;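 also: lower values mimic rapamycin by blocking the RPL19A rise seen in DMSO cells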); details: S. cerevisiae RPL19A-GFP strain, flow cytometry fluorescence, 3 h; at 10 µM; stronger effect = lower value
[2] = TOR pathway GLN3 branch reporter MEP2-GFP changes – S. cerevisiae, multiplex flow cytometry, primary screen (AID 1867;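 active = GFP response, as percent of the DMSO control, above the screen-wide mean plus 3 SD, about 139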;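 also: median GFP channel fluorescence of barcode-gated MEP2-GFP cells measured by flow cytometry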); details: S. cerevisiae MEP2-GFP strain, 3 h, at 10 µM, stronger effect = higher value, 100% means same as DMSO wells
[3] = TOR pathway RTG branch CIT2 reporter changes – S. cerevisiae, GFP fusion, multiplex flow cytometry, primary screen (AID 1870;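 active = percent response above a set limit, the screen-wide mean plus 3 SD, cut at about 130% in these data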;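 also: barcoded CIT2-GFP strain pooled with four other GFP strains with rapamycin as positive control; median GFP fluorescence per well over plate mean of DMSO wells so 100% = DMSO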); details: S. cerevisiae CIT2-GFP expression, 3 h, at 10 µM, stronger effect = higher value
[4] = TOR pathway LAP4-GFP level changes – S. cerevisiae, multiplex flow cytometry, primary screen (AID 1873;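 active = GFP signal, as percent of the solvent control, above the screen mean plus 3 SD, about 149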); details: S. cerevisiae LAP4-GFP expression, 3 h, at 10 µM, stronger effect = higher value
[5] = yeast AGP1-GFP level changes, GLN3 branch – cell-based, multiplex flow cytometry, S. cerevisiae, primary screen (AID 1887;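 active = GFP signal above the screen-wide mean plus 3 SD, that is over about 124.5% of the solvent control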;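 also: AGP1-GFP fusion strain of S. cerevisiae within a five-strain barcoded multiplex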); details: 3 h, at 10 µM, stronger effect = higher value
[6] = reduced mouse 2C T cell binding to pMHC/ICAM-1 vesicles – MLPCN validation set, flow cytometry, LFA-1/ICAM-1 modulator project, pilot screen (AID 2523;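 active = response below a set limit, under 55% cells CD8-positive and vesicle-bound, and CD8 cells' 90th-percentile brightness under 279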;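 as to vesicle binding response: mean PE anti-B7-1 fluorescence of CD8+ cells relative to row control; 100% = QL9-loaded vesicles with DMSO vehicle in the same plate row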); details: 2C mouse CD8+ T cells, at 7 µM, stronger effect = lower value; double positive events: measured here: CD8+/vesicle+ event percentage
[7] = molecular target: Integrin beta-1 (Homo sapiens) + Integrin alpha-4 (Homo sapiens) (UniProt P13612+P05556); assay: alpha4beta1 integrin LIBS antibody binding reduction – U937 cells, HUTS-21 mAb, flow cytometry, validation set, VLA-4 allosteric modulator project, pilot screen (AID 2674;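 active = inhibition above 50%, about 3 SD of the validation set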;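 also: antibody binding induced by the VLA-4 ligand LDV present at three times its Kd; 0% = LDV ligand with antibody and no compound and 100% = antibody without LDV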); details: HUTS-21 LIBS mAb binding, at 6.7 µM, stronger effect = higher value, binding induced by LDV ligand
Sequence of Integrin beta-1 (Homo sapiens) + Integrin alpha-4 (Homo sapiens) (P05556 whole entry, looked up): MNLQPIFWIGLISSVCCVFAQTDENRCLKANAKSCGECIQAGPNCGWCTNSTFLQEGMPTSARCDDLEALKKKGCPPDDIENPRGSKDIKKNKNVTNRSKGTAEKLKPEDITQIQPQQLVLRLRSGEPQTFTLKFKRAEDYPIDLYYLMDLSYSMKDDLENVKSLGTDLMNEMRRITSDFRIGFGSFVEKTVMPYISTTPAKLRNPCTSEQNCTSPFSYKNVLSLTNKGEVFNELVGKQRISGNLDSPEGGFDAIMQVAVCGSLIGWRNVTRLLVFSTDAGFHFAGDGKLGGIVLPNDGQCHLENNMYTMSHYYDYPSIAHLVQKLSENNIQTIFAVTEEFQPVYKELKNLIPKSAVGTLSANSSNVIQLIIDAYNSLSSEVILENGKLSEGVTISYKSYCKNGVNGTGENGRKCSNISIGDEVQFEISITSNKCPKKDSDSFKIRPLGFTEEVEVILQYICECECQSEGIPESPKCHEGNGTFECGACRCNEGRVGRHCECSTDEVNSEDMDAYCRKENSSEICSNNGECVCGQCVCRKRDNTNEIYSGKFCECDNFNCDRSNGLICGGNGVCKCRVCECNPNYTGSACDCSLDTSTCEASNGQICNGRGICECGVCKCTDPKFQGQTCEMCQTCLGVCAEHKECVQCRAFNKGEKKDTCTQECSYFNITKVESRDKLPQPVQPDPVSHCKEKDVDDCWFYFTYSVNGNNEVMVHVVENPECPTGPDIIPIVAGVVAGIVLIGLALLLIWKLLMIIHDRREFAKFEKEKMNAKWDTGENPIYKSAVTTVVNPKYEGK
Sequence of Integrin beta-1 (Homo sapiens) + Integrin alpha-4 (Homo sapiens) (P13612 whole entry, looked up): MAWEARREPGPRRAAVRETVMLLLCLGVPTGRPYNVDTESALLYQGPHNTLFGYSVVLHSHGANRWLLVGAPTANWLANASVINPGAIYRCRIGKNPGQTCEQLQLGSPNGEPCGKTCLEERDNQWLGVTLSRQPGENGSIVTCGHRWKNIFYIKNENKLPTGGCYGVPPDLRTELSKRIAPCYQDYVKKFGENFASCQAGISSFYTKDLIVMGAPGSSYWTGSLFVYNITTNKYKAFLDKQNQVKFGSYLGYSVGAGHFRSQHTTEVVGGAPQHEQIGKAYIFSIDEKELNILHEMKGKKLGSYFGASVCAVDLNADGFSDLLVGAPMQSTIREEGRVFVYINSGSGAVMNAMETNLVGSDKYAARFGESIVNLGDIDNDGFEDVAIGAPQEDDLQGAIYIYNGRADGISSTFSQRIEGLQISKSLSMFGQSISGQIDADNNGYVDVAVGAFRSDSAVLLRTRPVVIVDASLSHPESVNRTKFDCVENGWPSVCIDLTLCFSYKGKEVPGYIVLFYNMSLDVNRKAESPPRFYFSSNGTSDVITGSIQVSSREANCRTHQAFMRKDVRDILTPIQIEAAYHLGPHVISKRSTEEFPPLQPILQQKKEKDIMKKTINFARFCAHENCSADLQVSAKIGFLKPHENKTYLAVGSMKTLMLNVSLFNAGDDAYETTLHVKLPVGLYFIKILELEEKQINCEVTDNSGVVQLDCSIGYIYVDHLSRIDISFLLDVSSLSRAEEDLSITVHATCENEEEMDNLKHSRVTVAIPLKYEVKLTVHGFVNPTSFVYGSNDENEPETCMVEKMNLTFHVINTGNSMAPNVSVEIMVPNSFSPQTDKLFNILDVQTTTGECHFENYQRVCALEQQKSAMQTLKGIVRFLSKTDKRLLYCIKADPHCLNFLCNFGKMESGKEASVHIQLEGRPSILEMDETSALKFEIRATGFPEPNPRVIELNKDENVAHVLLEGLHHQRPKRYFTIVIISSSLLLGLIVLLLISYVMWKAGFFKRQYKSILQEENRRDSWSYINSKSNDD

[8] = calorie-restriction mimetic ROS inhibitors, yeast – validation compound set, pilot screen (AID 2706;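 active = superoxide response below 65% of plate, a cut near 3 SD across the whole screen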;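 also: yeast exposed to compound for one week at 30 degrees C before staining; 100% = mean of all compound wells on the same plate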); details: S. cerevisiae aging, superoxide DHE fluorescence; at 10 µM; stronger effect = lower value
[9] = molecular target: Beta-adrenergic receptor kinase 1 (Homo sapiens) (UniProt P25098); assay: GRK2 binders displacing RNA aptamer, biochemical, validation, human GRK2, bead flow cytometry (AID 488806;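 active = aptamer binding inhibition above 30%, about 3 SD of noise from non-fluorescent compounds; inactive = inhibition at or below 30%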); details: bead-bound GRK2, FAM-aptamer displacement, at 10 µM, stronger effect = higher value
Sequence of Beta-adrenergic receptor kinase 1 (Homo sapiens) (P25098 whole entry, looked up): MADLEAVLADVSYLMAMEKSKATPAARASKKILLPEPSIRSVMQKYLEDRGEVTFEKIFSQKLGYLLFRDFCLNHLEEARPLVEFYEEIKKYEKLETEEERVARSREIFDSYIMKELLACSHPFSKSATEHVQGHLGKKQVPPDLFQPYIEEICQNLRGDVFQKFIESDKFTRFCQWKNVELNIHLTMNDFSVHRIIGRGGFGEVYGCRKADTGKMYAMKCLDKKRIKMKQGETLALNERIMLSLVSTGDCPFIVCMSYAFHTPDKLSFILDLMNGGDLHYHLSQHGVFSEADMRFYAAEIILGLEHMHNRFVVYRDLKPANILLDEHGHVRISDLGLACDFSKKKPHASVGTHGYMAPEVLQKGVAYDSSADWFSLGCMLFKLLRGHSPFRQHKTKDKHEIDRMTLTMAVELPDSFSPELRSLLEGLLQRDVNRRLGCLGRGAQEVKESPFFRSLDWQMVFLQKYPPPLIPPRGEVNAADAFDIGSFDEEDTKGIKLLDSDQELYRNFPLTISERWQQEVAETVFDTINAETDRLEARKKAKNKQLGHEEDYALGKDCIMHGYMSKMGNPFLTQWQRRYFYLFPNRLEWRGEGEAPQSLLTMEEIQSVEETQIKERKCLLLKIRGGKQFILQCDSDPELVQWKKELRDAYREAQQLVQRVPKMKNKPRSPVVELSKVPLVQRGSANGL

[10] = molecular target: Beta-2 adrenergic receptor (Homo sapiens) (UniProt P07550); assay: agonist-induced loss of surface beta2AR – cell-based, FAP fluorogen, flow cytometry, validation set, pilot screen (AID 504459;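 active = percent response above 42, roughly 3 SD of non-fluorescent test compounds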;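 also: agonist-driven loss of surface beta2AR via internalization measured by FAP dye flow cytometry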); details: Am2.2-beta2AR cells, at 10 µM, stronger effect = higher value
Sequence of Beta-2 adrenergic receptor (Homo sapiens) (P07550 whole entry, looked up): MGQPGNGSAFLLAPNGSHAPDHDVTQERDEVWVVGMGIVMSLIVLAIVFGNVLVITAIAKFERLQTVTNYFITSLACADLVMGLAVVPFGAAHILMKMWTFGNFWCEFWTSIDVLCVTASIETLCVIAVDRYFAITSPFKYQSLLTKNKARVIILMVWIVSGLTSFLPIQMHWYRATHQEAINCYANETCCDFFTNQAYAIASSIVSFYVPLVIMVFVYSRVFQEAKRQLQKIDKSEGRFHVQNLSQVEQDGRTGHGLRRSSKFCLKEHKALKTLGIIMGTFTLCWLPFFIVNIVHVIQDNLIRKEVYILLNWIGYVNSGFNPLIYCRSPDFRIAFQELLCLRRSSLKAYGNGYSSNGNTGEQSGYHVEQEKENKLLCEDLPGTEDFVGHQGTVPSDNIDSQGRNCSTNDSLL

[11] = molecular target: AP-2 complex subunit beta (Homo sapiens) (UniProt P63010); assay: beta-arrestin/AP2 interaction blockers – biochemical, validation set, GST-AP2 beads, flow cytometry, pilot screen (AID 504541;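 active = inhibition above 54%, about 3 SD of non-fluorescent compounds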;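 also: AP2 carries R879A mutation and is captured from E. coli lysate; bead-bound FITC arrestin peptide fluorescence measuring arrestin peptide binding to AP2; 0% = DMSO wells and 100% = excess unlabeled arrestin peptide control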); details: FITC arrestin peptide, at 10 µM, stronger effect = higher value, AP2 beta2 appendage fragment, R879A mutant
Sequence of AP-2 complex subunit beta (Homo sapiens) (P63010 whole entry, looked up, the tested form may be a part, one chain of several): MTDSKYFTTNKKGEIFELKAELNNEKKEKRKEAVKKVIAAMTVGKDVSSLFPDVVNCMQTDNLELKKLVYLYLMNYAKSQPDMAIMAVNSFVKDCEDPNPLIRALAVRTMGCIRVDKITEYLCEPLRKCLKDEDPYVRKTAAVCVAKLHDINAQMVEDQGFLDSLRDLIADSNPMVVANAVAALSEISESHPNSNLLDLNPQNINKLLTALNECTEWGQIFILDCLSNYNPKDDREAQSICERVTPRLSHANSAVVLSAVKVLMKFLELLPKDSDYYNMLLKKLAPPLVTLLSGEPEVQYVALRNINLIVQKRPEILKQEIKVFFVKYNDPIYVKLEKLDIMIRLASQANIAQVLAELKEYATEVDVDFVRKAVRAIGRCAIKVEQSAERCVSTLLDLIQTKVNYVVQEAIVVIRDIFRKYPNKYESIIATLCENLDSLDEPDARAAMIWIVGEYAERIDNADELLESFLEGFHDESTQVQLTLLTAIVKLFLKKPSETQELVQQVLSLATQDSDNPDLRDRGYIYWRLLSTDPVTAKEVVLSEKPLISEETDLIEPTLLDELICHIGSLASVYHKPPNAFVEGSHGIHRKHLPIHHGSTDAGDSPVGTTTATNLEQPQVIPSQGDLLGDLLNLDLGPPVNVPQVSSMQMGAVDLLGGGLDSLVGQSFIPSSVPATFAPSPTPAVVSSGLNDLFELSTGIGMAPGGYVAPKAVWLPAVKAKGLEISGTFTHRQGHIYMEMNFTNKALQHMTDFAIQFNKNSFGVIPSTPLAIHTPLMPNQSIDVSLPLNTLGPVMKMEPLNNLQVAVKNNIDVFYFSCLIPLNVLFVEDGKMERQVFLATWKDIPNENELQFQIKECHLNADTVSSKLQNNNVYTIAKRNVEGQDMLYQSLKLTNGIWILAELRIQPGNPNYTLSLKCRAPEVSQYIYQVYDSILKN

[12] = cytosolic pH regulators acting via V-ATPase – S. cerevisiae, pHLuorin, HTS validation (AID 504600; in the data active = response above about 15%;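 also: plate controls were DMSO for no effect and reference compound for full effect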); details: V-ATPase proton transport, at 10 µM, stronger effect = higher value
[13] = system: anti-desmoglein-3 scFv antibody binding to human DSG3; assay: blockers of pathogenic pemphigus antibody–desmoglein-3 binding – biochemical, validation compound set, bead-based, flow cytometry, pilot screen (AID 588368;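 active = binding below the plate cutoff, the plate median minus 3 SD, with a reading above zero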;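 also: signal is the median channel fluorescence of bead-bound GFP antibody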); details: Protein G beads, DSG3-Fc, scFv-GFP binding, at 10 µM, stronger effect = lower value
[14] = Nile Red efflux blockade in pump-expressing yeast – validation compound set, multiplex, phenotypic, pilot screen (AID 588506;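 active = efflux inhibition above 0.42, the validation set average plus 4 SD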;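 also: Nile Red retained in cells so higher fluorescence means more efflux inhibition; 0 = negative control wells and 1 = enniatin B 25 µM full block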); details: S. cerevisiae pump-expressing triplex, Nile Red efflux flow cytometry; at 10 µM; stronger effect = higher value; the pumps come from Candida albicans
[15] = molecular target: ATP-binding cassette sub-family B member 6 (Homo sapiens) (UniProt Q9NP58); assay: blockers of ABCB6-driven porphyrin uptake – K562-ABCB6 cells, flow cytometry, validation set, pilot screen (AID 588550;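 active = inhibition above the screen-wide mean plus 3 SD, about 51%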;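 also: 0% = DMSO wells and 100% = benzethonium chloride 70 µM positive control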); details: K562-ABCB6 porphyrin accumulation, 1 h, at 10 µM, stronger effect = higher value
Sequence of ATP-binding cassette sub-family B member 6 (Homo sapiens) (Q9NP58 whole entry, looked up): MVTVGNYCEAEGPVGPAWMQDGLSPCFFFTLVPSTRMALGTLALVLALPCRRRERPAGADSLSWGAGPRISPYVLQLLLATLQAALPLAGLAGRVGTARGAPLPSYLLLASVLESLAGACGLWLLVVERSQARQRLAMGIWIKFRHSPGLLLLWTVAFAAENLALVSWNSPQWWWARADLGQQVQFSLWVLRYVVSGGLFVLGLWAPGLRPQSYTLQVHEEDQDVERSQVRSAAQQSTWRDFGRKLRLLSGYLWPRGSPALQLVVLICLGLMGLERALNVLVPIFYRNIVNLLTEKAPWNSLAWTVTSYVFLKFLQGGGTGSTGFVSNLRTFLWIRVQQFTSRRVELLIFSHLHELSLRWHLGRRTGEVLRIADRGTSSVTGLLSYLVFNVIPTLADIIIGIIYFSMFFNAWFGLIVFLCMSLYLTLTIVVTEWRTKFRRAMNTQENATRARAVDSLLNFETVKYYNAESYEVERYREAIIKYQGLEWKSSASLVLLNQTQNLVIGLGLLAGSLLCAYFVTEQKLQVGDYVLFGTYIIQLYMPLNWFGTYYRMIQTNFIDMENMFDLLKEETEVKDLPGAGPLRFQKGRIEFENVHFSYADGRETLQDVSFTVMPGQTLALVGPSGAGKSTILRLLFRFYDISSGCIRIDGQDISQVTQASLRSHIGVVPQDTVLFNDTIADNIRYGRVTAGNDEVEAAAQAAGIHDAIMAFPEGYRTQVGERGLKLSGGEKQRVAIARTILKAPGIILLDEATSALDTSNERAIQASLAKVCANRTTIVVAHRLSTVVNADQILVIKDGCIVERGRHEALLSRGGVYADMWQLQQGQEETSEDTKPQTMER

[16] = AML differentiation inducers, ER-HoxA9 marrow cells – cell-based, GFP/MAC1 double positive, flow cytometry, validation set, primary screen (AID 588685); details: stronger effect = higher value, normalized: vehicle 0, fulvestrant 100;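 also: compound exposure lasts four days before antibody staining and flow analysis; 0% = DMSO wells and 100% = 5 µM fulvestrant positive control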

SMILES	percent of DMSO control GFP [1]	GFP response vs DMSO [2]	percent response of DMSO control [3]	GFP response vs DMSO [4]	GFP response, % of DMSO [5]	double positive events [6] [%]	vesicle binding response [6]	inhibition [7]	superoxide response (% of plate) [8]	aptamer binding inhibition [9]	response [10]	inhibition [11]	response [12]	binding (% of control) [13]	efflux inhibition (fraction of control) [14]	inhibition [15]	differentiation response [16]
CC1(C)CC(C(CC(=O)O)c2ccccc2)CCO1 (stereo not given)	97.6% (inactive)	103% (inactive)	99.6% (inactive)	109% (inactive)	102% (inactive)	58.1	155% (inactive)	-1.79% (inactive)	99.7% (inactive)	0% (inactive)	-5.23% (inactive)	48.1% (inactive)	-5.35% (inactive)	95.7% (inactive)	0.05 (inactive)	2% (inactive)	37.6% (inactive)
CCOC(=O)C1(Cc2cccc(Cl)c2)CCCN(C2CCN(C(C)=O)CC2)C1 (stereo not given)	101% (inactive)	101% (inactive)	102% (inactive)	101% (inactive)	100% (inactive)	60.5	42.6% (inactive)	-7.72% (inactive)	106% (inactive)	-3% (inactive)	-8.31% (inactive)	34.6% (inactive)	-5.5% (inactive)	177% (inactive)	-0.1 (inactive)	13% (inactive)	-0.73% (inactive)
Cc1ccc2[nH]c3c(=O)n(CCc4cnc[nH]4)cnc3c2c1	96.4% (inactive)	99.7% (inactive)	105% (inactive)	97% (inactive)	103% (inactive)	65.2	172% (inactive)	-17.2% (inactive)	93.1% (inactive)	0% (inactive)	-13.6% (inactive)	-15.4% (inactive)	1.97% (inactive)	103% (inactive)	-0.58 (inactive)	10% (inactive)	-14.8% (inactive)
CC(C)NS(=O)(=O)c1ccc(OCC(=O)Nc2cccc(F)c2)cc1	101% (inactive)	98.7% (inactive)	106% (inactive)	89.3% (inactive)	92.4% (inactive)	59.7	143% (inactive)	-11.8% (inactive)	95.1% (inactive)	3% (inactive)	3.73% (inactive)	5.6% (inactive)	-2.45% (inactive)	98.5% (inactive)	0.22 (inactive)	7% (inactive)	-10.4% (inactive)
CC(=O)N1CCn2c3c(c4cc(C)ccc42)CCCC31 (stereo not given)	99.7% (inactive)	102% (inactive)	98.3% (inactive)	123% (inactive)	111% (inactive)	62	208% (inactive)	0.59% (inactive)	122% (inactive)	0% (inactive)	14.2% (inactive)	61.1% (active)	4.65% (inactive)	110% (inactive)	0.38 (inactive)	-1% (inactive)	-4% (inactive)
COC(=O)c1cc(COc2ccc3ccc(=O)oc3c2)c(C)o1	105% (inactive)	104% (inactive)	101% (inactive)	109% (inactive)	92.4% (inactive)	59.9	120% (inactive)	-15.8% (inactive)	108% (inactive)	1% (inactive)	7.33% (inactive)	-2.54% (inactive)	-7.29% (inactive)	102% (inactive)	0.29 (inactive)	12% (inactive)	-7.5% (inactive)
COc1cc2c(cc1OC)-c1nnc(C)n1C(C)(C)C2	100% (inactive)	94.1% (inactive)	107% (inactive)	102% (inactive)	100% (inactive)	59.4	211% (inactive)	-1.79% (inactive)	94.7% (inactive)	2% (inactive)	3.64% (inactive)	-4.56% (inactive)	7.5% (inactive)	100% (inactive)	-0.21 (inactive)	4% (inactive)	-28% (inactive)
O=Cc1ccc(O)c(O)c1	106% (inactive)	99.7% (inactive)	107% (inactive)	98% (inactive)	108% (inactive)	65.7	145% (inactive)	8.29% (inactive)	99.7% (inactive)	6% (inactive)	0.09% (inactive)	6.09% (inactive)	-5.24% (inactive)	105% (inactive)	-0.11 (inactive)	21% (inactive)	-4.57% (inactive)
CCCNC(C)C(=O)Nc1ccccc1C (stereo not given)	100% (inactive)	101% (inactive)	101% (inactive)	92.6% (inactive)	103% (inactive)	60.4	130% (inactive)	-15.8% (inactive)	96.4% (inactive)	2% (inactive)	2.61% (inactive)	-0.33% (inactive)	4.59% (inactive)	102% (inactive)	-0.16 (inactive)	-3% (inactive)	-7.5% (inactive)
CC(=O)[C@@]1(O)CC[C@H]2[C@@H]3C[C@H](C)C4=CC(=O)C=C[C@]4(C)[C@@]3(F)[C@@H](O)C[C@@]21C	102% (inactive)	134% (inactive)	110% (inactive)	93% (inactive)	95.2% (inactive)	63.3	157% (inactive)	2.58% (inactive)	99.4% (inactive)	5% (inactive)	-0.53% (inactive)	32.1% (inactive)	-3.11% (inactive)	101% (inactive)	-0.35 (inactive)	9% (inactive)	9.83% (inactive)
